# Results as given in article PMC8384837, “Expanding the binding specificity for RNA recognition by a PUF domain”.
# Legend:
# Test in all cases: yeast three-hybrid, YBZ-1, SC-Leu-His + 0.5 mM 3-AT, 4 days
# Settings in all cases: tags: N-Gal4 AD-HA kept; label: inside an RPR1-promoter hybrid RNA with tandem MS2 sites; ssRNA
# [1] = biological target: PUM1 PUF domain R5-RYV (Homo sapiens, UniProt Q14671 828-1176, C1007R;R1008Y;Q1011V)
# Method in brief: (§1)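 Matching RNA elements and Pumilio-1 PUF domain libraries, randomized at the three base-contacting residues of every repeat, were co-expressed from a centromeric plasmid in strain YBZ-1 (LexA–MS2 coat fusion, HIS3 reporter). The repeat regions were PCR-amplified and Illumina-sequenced from cells grown four days on SC-Leu (input) or SC-Leu-His + 0.5 mM 3-AT (selection). The interaction score is the log change in variant frequency from input to selection. It is computed in log2, with a pseudocount of 1 for absent variants.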
# [2] = biological target: PUM1 PUF domain R5-QCC (Homo sapiens, UniProt Q14671 828-1176, C1007Q;R1008C;Q1011C)
# Method in brief: as §1
# [3] = biological target: PUM1 PUF domain R1-GVK (Homo sapiens, UniProt Q14671 828-1176, S863G;R864V;Q867K)
# Method in brief: as §1
# [4] = biological target: PUM1 PUF domain R1-NKK (Homo sapiens, UniProt Q14671 828-1176, S863N;R864K;Q867K)
# Method in brief: as §1
# [5] = biological target: PUM1 PUF domain R1-GHR (Homo sapiens, UniProt Q14671 828-1176, S863G;R864H;Q867R)
# Method in brief: as §1
# [6] = biological target: T1, PUM1 PUF domain R6-SWD (Homo sapiens, UniProt Q14671 828-1176, N1043S;Y1044W;Q1047D)
# T1 sequence: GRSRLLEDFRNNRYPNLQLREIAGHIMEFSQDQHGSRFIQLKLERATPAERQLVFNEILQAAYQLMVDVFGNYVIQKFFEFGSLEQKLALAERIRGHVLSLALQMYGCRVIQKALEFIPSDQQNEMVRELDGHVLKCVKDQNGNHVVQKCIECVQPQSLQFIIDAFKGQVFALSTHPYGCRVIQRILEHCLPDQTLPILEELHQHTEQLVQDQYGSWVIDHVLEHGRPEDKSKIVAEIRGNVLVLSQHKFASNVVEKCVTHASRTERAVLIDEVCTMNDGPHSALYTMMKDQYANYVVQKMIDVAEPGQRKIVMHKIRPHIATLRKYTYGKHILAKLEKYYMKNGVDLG
# Method in brief: as §1
# [7] = biological target: PUM1 PUF domain R3-GPK (Homo sapiens, UniProt Q14671 828-1176, C935G;R936P;Q939K)
# Method in brief: as §1
# [8] = biological target: PUM1 PUF domain R5-FRT (Homo sapiens, UniProt Q14671 828-1176, C1007F;Q1011T)
# Method in brief: as §1
# [9] = biological target: PUM1 PUF domain R5-WHA (Homo sapiens, UniProt Q14671 828-1176, C1007W;R1008H;Q1011A)
# Method in brief: as §1
# [10] = biological target: PUM1 PUF domain R5-RAM (Homo sapiens, UniProt Q14671 828-1176, C1007R;R1008A;Q1011M)
# Method in brief: as §1
# [11] = biological target: PUM1 PUF domain R7-KTE (Homo sapiens, UniProt Q14671 828-1176, S1079K;N1080T)
# Method in brief: as §1
# [12] = biological target: PUM1 PUF domain R7-EYN (Homo sapiens, UniProt Q14671 828-1176, S1079E;N1080Y;E1083N)
# Method in brief: as §1
# [13] = biological target: PUM1 PUF domain R7-RGN (Homo sapiens, UniProt Q14671 828-1176, S1079R;N1080G;E1083N)
# Method in brief: as §1
# [14] = biological target: PUM1 PUF domain R4-ANY (Homo sapiens, UniProt Q14671 828-1176, N971A;H972N;Q975Y)
# Method in brief: as §1
# [15] = biological target: PUM1 PUF domain R4-CPT (Homo sapiens, UniProt Q14671 828-1176, N971C;H972P;Q975T)
# Method in brief: as §1
# [16] = biological target: PUM1 PUF domain R8-MHP (Homo sapiens, UniProt Q14671 828-1176, N1122M;Y1123H;Q1126P)
# Method in brief: as §1
# [17] = biological target: PUM1 PUF domain R8-HFD (Homo sapiens, UniProt Q14671 828-1176, N1122H;Y1123F;Q1126D)
# Method in brief: as §1
# [18] = biological target: PUM1 PUF domain R3-YRC (Homo sapiens, UniProt Q14671 828-1176, C935Y;Q939C)
# Method in brief: as §1
# [19] = biological target: PUM1 PUF domain R1-KKV (Homo sapiens, UniProt Q14671 828-1176, S863K;R864K;Q867V)
# Method in brief: as §1
# [20] = biological target: PUM1 PUF domain R5-VHM (Homo sapiens, UniProt Q14671 828-1176, C1007V;R1008H;Q1011M)
# Method in brief: as §1
sequence,measurement,setting,value
GGCUAGAACUAGUGGAUCCCCCGGCGCCCGGCGGCUCGAGCCCGGGUAAGUGUGAAUAGUCUGCAUGCCGCCGGGCGCCAUGCCUGCAGGUCGACUCUAGAAAACAUG,binding signal,[1],2.35 log2 enrichment (interaction score)
same,binding signal,[2],3.84 log2 enrichment (interaction score)
GGCUAGAACUAGUGGAUCCCCCGGCGCCCGGCGGCUCGAGCCCGGGUAAGUGUAAAUCGUCUGCAUGCCGCCGGGCGCCAUGCCUGCAGGUCGACUCUAGAAAACAUG,binding signal,[3],3.43 log2 enrichment (interaction score)
same,binding signal,[4],4.39 log2 enrichment (interaction score)
same,binding signal,[5],2.23 log2 enrichment (interaction score)
GGCUAGAACUAGUGGAUCCCCCGGCGCCCGGCGGCUCGAGCCCGGGUAAGUGGAAAUAGUCUGCAUGCCGCCGGGCGCCAUGCCUGCAGGUCGACUCUAGAAAACAUG,binding signal,[6],5.64 log2 enrichment (interaction score)
GGCUAGAACUAGUGGAUCCCCCGGCGCCCGGCGGCUCGAGCCCGGGUAAGUGUAAUUAGUCUGCAUGCCGCCGGGCGCCAUGCCUGCAGGUCGACUCUAGAAAACAUG,binding signal,[7],3.25 log2 enrichment (interaction score)
GGCUAGAACUAGUGGAUCCCCCGGCGCCCGGCGGCUCGAGCCCGGGUAAGUGUUAAUAGUCUGCAUGCCGCCGGGCGCCAUGCCUGCAGGUCGACUCUAGAAAACAUG,binding signal,[1],4.93 log2 enrichment (interaction score)
same,binding signal,[8],1.56 log2 enrichment (interaction score)
GGCUAGAACUAGUGGAUCCCCCGGCGCCCGGCGGCUCGAGCCCGGGUAAGUGUCAAUAGUCUGCAUGCCGCCGGGCGCCAUGCCUGCAGGUCGACUCUAGAAAACAUG,binding signal,[9],3.04 log2 enrichment (interaction score)
same,binding signal,[1],5.29 log2 enrichment (interaction score)
same,binding signal,[8],2.21 log2 enrichment (interaction score)
same,binding signal,[10],2.69 log2 enrichment (interaction score)
GGCUAGAACUAGUGGAUCCCCCGGCGCCCGGCGGCUCGAGCCCGGGUAAGUCUAAAUAGUCUGCAUGCCGCCGGGCGCCAUGCCUGCAGGUCGACUCUAGAAAACAUG,binding signal,[11],2.46 log2 enrichment (interaction score)
same,binding signal,[12],3.13 log2 enrichment (interaction score)
same,binding signal,[13],3.02 log2 enrichment (interaction score)
GGCUAGAACUAGUGGAUCCCCCGGCGCCCGGCGGCUCGAGCCCGGGUAAGUGUAAAUUGUCUGCAUGCCGCCGGGCGCCAUGCCUGCAGGUCGACUCUAGAAAACAUG,binding signal,[3],2 log2 enrichment (interaction score)
same,binding signal,[5],1.34 log2 enrichment (interaction score)
GGCUAGAACUAGUGGAUCCCCCGGCGCCCGGCGGCUCGAGCCCGGGUAAGUGUAUAUAGUCUGCAUGCCGCCGGGCGCCAUGCCUGCAGGUCGACUCUAGAAAACAUG,binding signal,[14],3.22 log2 enrichment (interaction score)
same,binding signal,[15],3.09 log2 enrichment (interaction score)
GGCUAGAACUAGUGGAUCCCCCGGCGCCCGGCGGCUCGAGCCCGGGUAAGCGUAAAUAGUCUGCAUGCCGCCGGGCGCCAUGCCUGCAGGUCGACUCUAGAAAACAUG,binding signal,[16],2.6 log2 enrichment (interaction score)
same,binding signal,[17],2.46 log2 enrichment (interaction score)
GGCUAGAACUAGUGGAUCCCCCGGCGCCCGGCGGCUCGAGCCCGGGUAAGUGUAAGUAGUCUGCAUGCCGCCGGGCGCCAUGCCUGCAGGUCGACUCUAGAAAACAUG,binding signal,[18],4.22 log2 enrichment (interaction score)
GGCUAGAACUAGUGGAUCCCCCGGCGCCCGGCGGCUCGAGCCCGGGUAAGUGUACAUAGUCUGCAUGCCGCCGGGCGCCAUGCCUGCAGGUCGACUCUAGAAAACAUG,binding signal,[15],1.75 log2 enrichment (interaction score)
GGCUAGAACUAGUGGAUCCCCCGGCGCCCGGCGGCUCGAGCCCGGGUAAGUGUAAAUAGUCUGCAUGCCGCCGGGCGCCAUGCCUGCAGGUCGACUCUAGAAAACAUG,binding signal,[19],2.4 log2 enrichment (interaction score)
same,binding signal,[20],2.73 log2 enrichment (interaction score)
same,binding signal,[9],1.08 log2 enrichment (interaction score)
same,binding signal,[1],1.83 log2 enrichment (interaction score)
GGCUAGAACUAGUGGAUCCCCCGGCGCCCGGCGGCUCGAGCCCGGGUAAGUGUAAAUGGUCUGCAUGCCGCCGGGCGCCAUGCCUGCAGGUCGACUCUAGAAAACAUG,binding signal,[4],3.03 log2 enrichment (interaction score)
